Assay outcomes deposited in PubChem by several laboratories.
Compounds with a hit are over-represented: about 2.1% of the library has one in this group of screens.
HSV augment: increases HSV replication in cells; maximum fold increase; 220,000 compounds, 0.005% hits; HSV replication augmentation in cells, fold increase; in the data active means maximum fold increase above about 1.5; inconclusive means no clear call, values can overlap the other calls; tested in PC3 cells
Arbovirus inh: arbovirus infection inhibition | arbovirus infection cell-based antiviral screen | inhibition, % at 10 µM | 200,000 compounds, 0.37% hits; in the data active means inhibition above about 30%
ROMK primary: human ROMK K+ channel modulation, primary screen; 130,000 compounds, 2% hits; B-score at 10 µM; AID 1918; P48048; Tet-inducible ROMK, thallium flux fluorescence; actives lie on both sides;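 active means signal ratio slope over the read window, or its plate-corrected B-score, at least 3 SD from the plate mean, either direction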;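 further: B-score of the F/F0 ratio slope over 7 to 12 s after thallium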
Target sequence (P48048 whole entry, looked up): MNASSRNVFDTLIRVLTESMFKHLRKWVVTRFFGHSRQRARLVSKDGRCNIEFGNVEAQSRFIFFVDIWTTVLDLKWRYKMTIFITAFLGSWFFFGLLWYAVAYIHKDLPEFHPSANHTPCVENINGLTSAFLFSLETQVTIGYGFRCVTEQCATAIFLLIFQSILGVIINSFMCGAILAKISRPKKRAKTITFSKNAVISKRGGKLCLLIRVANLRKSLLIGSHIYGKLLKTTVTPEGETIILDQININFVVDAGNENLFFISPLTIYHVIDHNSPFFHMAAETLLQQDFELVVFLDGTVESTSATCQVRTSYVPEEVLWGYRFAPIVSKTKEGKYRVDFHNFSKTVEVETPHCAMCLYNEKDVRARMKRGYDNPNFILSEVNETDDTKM
m-calpain inh: calpain II (pig) inhibition. purified calpain II, fluorogenic peptide substrate, 30 min. inhibition, % at 16 µM. 220,000 compounds, 0.37% hits;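 active means inhibition above about 50%, limit read from the data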
HMGR II inh: E. faecalis class II HMG-CoA reductase inhibition; purified E. faecalis HMGR, NADPH absorbance 340 nm kinetic; inhibition, % at 10 µM; 190,000 compounds, 0.41% hits;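 active means inhibition above a set limit, the median over all tested compounds plus 3 SD, cut at about 9.5% in these data; inconclusive means no clear call, values can overlap the other calls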;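 further: enzyme runs in reverse so mevalonate oxidation gives rising NADPH absorbance; 0% = complete reaction with DMSO and 100% = background rate lacking mevalonate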
ROMK hit retest: human ROMK channel modulation, retest confirmation; shares compounds with ROMK primary; AID 1917; ROMK thallium flux, fluorescence ratio; active compounds read low; normalized thallium flux (F/F0 slope) at 10 µM; 3,000 compounds, 54% hits;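 active means Flux at 10 µM at least 3 SD below or above vehicle control mean in one or both replicates; inconclusive means no clear call, values can overlap the other calls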
* marks the source's active call; other numbers are inactive results; i = inactive; u = inconclusive; x = not tested or not shown.

SMILES	HSV augment	Arbovirus inh	ROMK primary	m-calpain inh	HMGR II inh	ROMK hit retest
CC1(C)CC(=O)C2=C(C1)N(c1ccc(F)cc1)C(=O)CC2c1ccccc1 (configuration not stated)	i	-2	-0.0019	-29	1	x
CC1(C)CC(=O)C(C=NCCN2CCN(C3CC(=O)N(c4ccc(Cl)c(Cl)c4)C3=O)CC2)=C(O)C1 (configuration not stated)	i	4	-6.7*	-38	3	0.077
Cc1ccc(-c2csc(N/N=C/c3ccco3)n2)cc1	i	24	x	1	2	x
CCOc1ccc(-c2nc(C#N)c(NCc3ccco3)o2)cc1	i	-7	0.67*	-108	-10	0.086
CC(=O)C1=C(c2ccc(Br)cc2)C(=O)c2ccccc2C1=O	x	-41	-4.7*	-53	-2	0.052*
COc1ccc(-n2c(C)nc3cc(C(=O)NCc4ccc5c(c4)OCO5)ccc32)cc1	i	-19	4.2*	25	0	0.092
NC(=O)CSc1nnc(-c2cc(-c3ccc(Cl)cc3)nc3ccccc23)o1	i	0	0.0094	-37	-2	x
CC[C@H](C)[C@H](NC(N)=O)C(=O)Nc1ccc(NC(C)=O)cc1	i	x	x	-12	x	0.082
N#C/C(=C\c1ccc(O)c(Br)c1)C(=O)NCc1ccccc1	i	1	3.6*	-27	1	0.066*
O=c1cc(CSc2nc3ccccc3[nH]2)c2ccccc2[nH]1	i	5	-0.94	-10	1	x
CCc1cccc(CC)c1NC(=O)COC(=O)CC1c2ccccc2CCN1S(=O)(=O)c1ccc(F)cc1 (configuration not stated)	i	6	-3.8*	14	-3	0.06*
c1ccc(CC2=NCCN2)cc1	i	9	3.1*	24	-2	0.079
CCN(CC)c1ccc(N=Cc2cc(Br)ccc2O)cc1	x	5	-5.6*	-26	7	0.064*
OC(CNC1CCCCC1)COCCOc1ccc(Br)cc1 (configuration not stated)	i	-32	-4.1*	20	-6	0.059*
C/C(=N\NC(=O)c1ccccc1F)c1ccc2c(c1)Nc1ccccc1S2	i	-10	x	12	-5	0.07
O=C(Nc1cccc(O)c1)c1cc(S(=O)(=O)N2CCCC2)ccc1Cl	i	6	3.4*	-19	2	0.1*
COc1ccc(OC)c(C2=C[N+](=O)C(C)(C)C(C)(C)N2[O-])c1	i	1	4.6*	23	-3	0.088
O=C(COc1ccc(Br)cc1CO)Nc1ccccc1	i	2	x	26	1	x
COc1ccccc1C1=Nn2c(COc3ccccc3)nnc2SC1	i	-2	0.049	2	-14	x
Oc1ccc(Nc2nc(NCC3CCCO3)c3ccccc3n2)cc1 (configuration not stated)	i	41*	-5.5*	-20	-11	0.055*
COc1ccc(/C=N/NC(=O)c2cccnc2)cc1COc1ccc(NC(C)=O)cc1	i	x	3.9*	5	x	u
Cc1nnc(SCc2nnc(-c3cccs3)o2)n1Cc1ccccc1	i	10	1.2	11	0	x
Cc1[nH]c2ccccc2c1CN1CCN(c2ccccn2)CC1	i	x	-3.7*	9	x	0.065*
O=C(c1ccc(Cl)c([N+](=O)[O-])c1)N1CCN(c2ccccn2)CC1	i	6	x	7	-3	x
CN(/N=C/c1cccnc1)c1cnn(-c2ccc(F)c(Cl)c2)c(=O)c1Cl	i	3	1.7*	-407	-6	0.089
SMILES	HSV augment	Arbovirus inh	ROMK primary	m-calpain inh	HMGR II inh	ROMK hit retest
Oc1c(CN2CCCCC2)cc(COCc2ccccc2)c2cccnc12	i	-37	-4.5*	-38	-3	0.07
c1ccc(-c2nc3nonc3nc2-c2ccccc2)cc1	x	-40	-4.2*	26	-7	0.063*
Cc1ccc(OCC(O)CN2C(=O)NC(C)(C)C2=O)cc1C (configuration not stated)	i	0	x	-2	2	x
CS/C(Nc1cc(Cl)ccc1Cl)=C(/C#N)C(=O)c1ccco1	i	x	x	42	x	0.051*
CN1\C(=C/C=C/C=C/C=[N+](C)C)C(C)(C)c2ccccc21	x	-8	-3.6*	-24	0	0.051*
CCSc1nnc(NC(=O)NCC(F)(F)F)s1	i	7	2.6*	6	-6	0.078
O=C(N/N=C/c1ccc(O)cc1)c1cc(C23CC4CC(CC(C4)C2)C3)[nH]n1	i	x	x	-18	x	0.072
OCC1(CCCc2ccccc2)CCN(C2CCSCC2)CC1	i	-6	-0.61	-5	-1	x
CCN1CCc2nc3ccccc3c(C(=O)Nc3ccc(NC(C)=O)cc3)c2C1	i	x	x	6	x	x
O=C(CCCn1c(=O)[nH]c2cc(Cl)ccc2c1=O)NCCCN1CCN(c2ccc(F)cc2)CC1	i	-1	x	-6	2	x
O=C(O)c1cc(-c2ccc(/C=C3/SC(=S)N(Cc4ccccc4)C3=O)o2)ccc1Cl	u	9	-4*	40	-1	0.043*
O=C(c1ccc([N+](=O)[O-])cc1)N(Cc1ccc(Br)cc1)N1C(=O)CCCC1=O	i	2	-7.3*	-26	0	0.037*
N=c1n(Cc2ccc(Cl)cc2)c2ccccc2n1CC(O)COc1ccccc1 (configuration not stated)	i	-35	-4.2*	35	-7	0.054*
CCCCOc1ccc(CC(=O)NO)cc1	i	-39	x	8	-2	0.081
c1ccc2c(-c3[nH]ncc3CNCCCn3ncc4ccccc43)cccc2c1	i	-43	-1.8*	-19	-8	u
CC(C)CCC(O)(CCC(C)C)C(=O)NNc1ccccc1	i	-26	0.32	6	4	x
O=C1OC(/C=C/c2ccc(Cl)cc2Cl)=NC/1=C\c1cccs1	i	13	-2.9*	-43	-1	0.059*
CCOc1ccc(CC(=O)N2CCN=C2SC)cc1	i	1	x	-18	-2	x
Cc1ccccc1NC(=O)CS(=O)(=O)c1cn(CC(=O)N2CCOCC2)c2ccccc12	i	6	2*	-22	-4	0.073
O=C(CSc1nnc(-c2ccco2)o1)c1ccccc1	i	6	x	20	-4	0.074
O=C(Oc1coc(CSc2ncccn2)cc1=O)c1ccccc1[N+](=O)[O-]	i	9	0.041	13	0	0.088
CC1(C)CC(CC(=O)O)(c2ccccc2)CCO1 (configuration not stated)	i	10	x	19	-1	0.072
CC(C)CC(NS(=O)(=O)c1cccc(C(=O)O)c1)C(=O)O (configuration not stated)	i	12	-0.2	1	-1	x
Cc1cc(C)c(S(=O)(=O)Nc2ccc(O)cc2)c(C)c1	i	-6	x	14	1	x
Cc1cnc(NC(=O)c2cccc(S(=O)(=O)N3CC(C)OC(C)C3)c2)s1 (configuration not stated)	i	9	-1.8	3	1	x
